Results from the supplement of paper PMC4466140.

Tests used:
Assay in all cases: SPOT peptide array binding signal intensity (averaged, normalized) (arbitrary units (background-subtracted, floor 0; scale differs between SH3 domains)); higher = stronger binding of the SH3 domain to the peptide
CaNbp2 = molecular target: CaNbp2
Outline: (§1)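 Cellulose membranes carried synthetic 15-mer peptides with cysteines swapped for serines. These were incubated overnight at 4°C with 10 μg/ml of GST-fused SH3 domains from four yeast species in TBS-based blocking buffer. Binding signal, detected with anti-GST antibody and quantified in Genespotter, is the normalized, background-subtracted spot intensity averaged over replicates, in arbitrary units specific to each domain.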

CaRvs167 = molecular target: CaRvs167
Outline: as §1

CaRvs167-3 = molecular target: CaRvs167-3
Outline: as §1

CaSho1 = molecular target: CaSho1
Outline: as §1

CaSla1-D1-D2 = molecular target: CaSla1-D1-D2
Outline: as §1

CaSla1-D3 = molecular target: CaSla1-D3
Outline: as §1

ScAbp1 = molecular target: ScAbp1
Outline: as §1

ScBbc1 = molecular target: ScBbc1
Outline: as §1

ScBem1-D1 = molecular target: ScBem1-D1
Outline: as §1

ScBzz1-D1 = molecular target: ScBzz1-D1
Outline: as §1

ScBzz1-D2 = molecular target: ScBzz1-D2
Outline: as §1

ScCyk3 = molecular target: ScCyk3
Outline: as §1

ScFus1 = molecular target: ScFus1
Outline: as §1

ScHof1 = molecular target: ScHof1
Outline: as §1

ScHse1 = molecular target: ScHse1
Outline: as §1

ScLsb1 = molecular target: ScLsb1
Outline: as §1

ScLsb2 = molecular target: ScLsb2
Outline: as §1

ScLsb3 = molecular target: ScLsb3
Outline: as §1

ScLsb4 = molecular target: ScLsb4
Outline: as §1

ScMyo3 = molecular target: ScMyo3
Outline: as §1

ScMyo5 = molecular target: ScMyo5
Outline: as §1

ScNbp2 = molecular target: ScNbp2
Outline: as §1

ScPex13 = molecular target: ScPex13
Outline: as §1

ScRvs167 = molecular target: ScRvs167
Outline: as §1

ScSho1 = molecular target: ScSho1
Outline: as §1

ScSla1-D1-D2 = molecular target: ScSla1-D1-D2
Outline: as §1

ScSla1-D3 = molecular target: ScSla1-D3
Outline: as §1

SpAbp1-D1 = molecular target: SpAbp1-D1
Outline: as §1

SpBbc1 = molecular target: SpBbc1
Outline: as §1

SpBzz1-D1 = molecular target: SpBzz1-D1
Outline: as §1

SpBzz1-D2 = molecular target: SpBzz1-D2
Outline: as §1

SpCyk3 = molecular target: SpCyk3
Outline: as §1

SpHof1 = molecular target: SpHof1
Outline: as §1

SpHof1-2 = molecular target: SpHof1-2
Outline: as §1

SpHof1-3 = molecular target: SpHof1-3
Outline: as §1

SpHse1 = molecular target: SpHse1
Outline: as §1

SpLsb1 = molecular target: SpLsb1
Outline: as §1

SpLsb4 = molecular target: SpLsb4
Outline: as §1

SpMyo1 = molecular target: SpMyo1
Outline: as §1

SpNbp2 = molecular target: SpNbp2
Outline: as §1

SpPex13 = molecular target: SpPex13
Outline: as §1

SpRvs167 = molecular target: SpRvs167
Outline: as §1

SpSla1-D1-D2 = molecular target: SpSla1-D1-D2
Outline: as §1

SpSla1-D3 = molecular target: SpSla1-D3
Outline: as §1

VPPVPLPFGIPPFPM
SPOT peptide array binding signal intensity (CaNbp2): 88.5 | SPOT peptide array binding signal intensity (CaRvs167): 1.33 | SPOT peptide array binding signal intensity (CaRvs167-3): 2.5 | SPOT peptide array binding signal intensity (CaSho1): 25 | SPOT peptide array binding signal intensity (CaSla1-D1-D2): 34 | SPOT peptide array binding signal intensity (CaSla1-D3): 25.8 | SPOT peptide array binding signal intensity (ScAbp1): ≤ 0 | SPOT peptide array binding signal intensity (ScBbc1): ≤ 0 | SPOT peptide array binding signal intensity (ScBem1-D1): 1 | SPOT peptide array binding signal intensity (ScBzz1-D1): ≤ 0 | SPOT peptide array binding signal intensity (ScBzz1-D2): 2.5 | SPOT peptide array binding signal intensity (ScCyk3): 2.5 | SPOT peptide array binding signal intensity (ScFus1): ≤ 0 | SPOT peptide array binding signal intensity (ScHof1): 144 | SPOT peptide array binding signal intensity (ScHse1): 47 | SPOT peptide array binding signal intensity (ScLsb1): 0.75 | SPOT peptide array binding signal intensity (ScLsb2): ≤ 0 | SPOT peptide array binding signal intensity (ScLsb3): 6.5 | SPOT peptide array binding signal intensity (ScLsb4): ≤ 0 | SPOT peptide array binding signal intensity (ScMyo3): 867 | SPOT peptide array binding signal intensity (ScMyo5): 308 | SPOT peptide array binding signal intensity (ScNbp2): 23 | SPOT peptide array binding signal intensity (ScPex13): 772 | SPOT peptide array binding signal intensity (ScRvs167): 0.333 | SPOT peptide array binding signal intensity (ScSho1): 41 | SPOT peptide array binding signal intensity (ScSla1-D1-D2): ≤ 0 | SPOT peptide array binding signal intensity (ScSla1-D3): 7.5 | SPOT peptide array binding signal intensity (SpAbp1-D1): 2 | SPOT peptide array binding signal intensity (SpBbc1): 1.5 | SPOT peptide array binding signal intensity (SpBzz1-D1): 236 | SPOT peptide array binding signal intensity (SpBzz1-D2): 1.5 | SPOT peptide array binding signal intensity (SpCyk3): 1 | SPOT peptide array binding signal intensity (SpHof1): 4 | SPOT peptide array binding signal intensity (SpHof1-2): 9.5 | SPOT peptide array binding signal intensity (SpHof1-3): 7 | SPOT peptide array binding signal intensity (SpHse1): 70.8 | SPOT peptide array binding signal intensity (SpLsb1): ≤ 0 | SPOT peptide array binding signal intensity (SpLsb4): 51.5 | SPOT peptide array binding signal intensity (SpMyo1): 775 | SPOT peptide array binding signal intensity (SpNbp2): 7 | SPOT peptide array binding signal intensity (SpPex13): 9.5 | SPOT peptide array binding signal intensity (SpRvs167): 24.5 | SPOT peptide array binding signal intensity (SpSla1-D1-D2): 3 | SPOT peptide array binding signal intensity (SpSla1-D3): 6
